Test results: PubChem BioAssay (NCATS)
A number with no mark means an inactive call. No rule for the calls is given here.

tested on: HIV-1 nucleocapsid protein NCp7 (binding to TG oligonucleotide); experiment: HIV Nucleocapsid (AID 346); details: HIV-1 NC / fluorescein-TGTGTGTG probe, fluorescence polarization;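 also: potency is for inhibitors that block NC binding and lower polarization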
Outline: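 Inhibition of nucleocapsid binding to single-stranded 5'-TGTGTGTG probe (10 nM) was measured by fluorescence polarization after 1 hr at room temperature with 100 nM protein under high-salt, zinc-containing, reducing conditions.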
Potency is read from the fitted curve at half-maximal effect.

Row | Structure (SMILES) | Potency [µM]
1 | c1ccc(CNc2ccnc(-c3ccc4c(c3)OCO4)n2)cc1 | > 20
2 | COc1ccc2[nH]cc(CCNc3ccnc(-c4ccccc4C(F)(F)F)n3)c2c1 | > 20
3 | CCNc1ncc2ncc(=O)n(Cc3cccs3)c2n1 | > 20
4 | CC(=O)NCCNc1cc(-c2ccccc2C(F)(F)F)ncn1 | > 20
5 | N#Cc1ccc(CN2CCC3(CC2)CCN(C(=O)c2cc(C(F)(F)F)cc(C(F)(F)F)c2)CC3)cc1 | > 20
6 | COCCn1c(=O)c(-c2ccc(OC)cc2)nc2cnc(N3CCOCC3)nc21 | > 20
7 | c1ccc(CNc2ncnc3ccc(-c4cccnc4)cc23)cc1 | > 20
8 | COc1cccc(-c2ccc3ncnc(NCCNC(C)=O)c3c2)c1 | > 20
9 | CN(C)c1ccc(-c2cncnc2N(C)Cc2ccco2)cc1 | > 20
10 | O=C(Nc1cccc(F)c1)N1CC[C@@]2(CCCN(C(=O)c3csnn3)C2)C1 | > 20
11 | COc1ccc(NC(=O)N2CCCC3(CCN(C(=O)c4cccc(F)c4)CC3)C2)cc1 | > 20
12 | CN(C)c1ncc2nc(-c3ccc(Cl)cc3)c(=O)n(-c3ccccc3)c2n1 | > 4
13 | COc1cccc(Cn2c(=O)c(-c3cn(C)c4ccccc34)nc3cncnc32)c1 | > 20
14 | FC(F)(F)c1ccccc1-c1cncnc1-n1ccnc1 | > 20
15 | COCC(=O)N1CCC2(CCN(Cc3ccccc3OC)CC2)CC1 | > 20
16 | O=C(c1cccc(F)c1)N1CCC2(CCCN(C(c3ccccc3)c3ccccc3)C2)CC1 | > 20
17 | c1nc(N2CCNCC2)c2cc(-c3ccc4c(c3)OCO4)ccc2n1 | > 20
18 | COc1cccc(-c2ccc3ncnc(NC4CCNCC4)c3c2)c1 | > 20
19 | COc1ccccc1-c1cc(Nc2ccc(F)cc2)ncn1 | > 20
20 | Cc1noc(C)c1C(=O)N1CCC2(CCN(Cc3ccccc3)CC2)CC1 | > 20
21 | Clc1ccccc1-c1ccc2ncnc(NCCN3CCOCC3)c2c1 | > 20
22 | COCC(=O)N1CCC2(CC1)CN(Cc1ccccc1OC)C2 | > 20
23 | COc1ccccc1-c1ccc2ncnc(NCCN3CCOCC3)c2c1 | > 20
24 | O=C(Nc1cccc(F)c1)N1CC2(CCN(C(=O)c3cc(C(F)(F)F)cc(C(F)(F)F)c3)CC2)C1 | > 4
